Our source for the outcome and AC50 values is PubChem BioAssay (EPA / NIEHS).

Records with an inconclusive call do not appear. Some compounds were tested as several samples or in several runs, with calls that do not always agree. Active and inactive are the calls of the source. The calls were made as follows: active = hit-call score of the fitted dose curve at least 0.9, where 1 is the maximum; inconclusive = response in the unintended direction; inactive = score below 0.9.

Sequence of Cellular tumor antigen p53 (Homo sapiens) (P04637 whole entry, looked up): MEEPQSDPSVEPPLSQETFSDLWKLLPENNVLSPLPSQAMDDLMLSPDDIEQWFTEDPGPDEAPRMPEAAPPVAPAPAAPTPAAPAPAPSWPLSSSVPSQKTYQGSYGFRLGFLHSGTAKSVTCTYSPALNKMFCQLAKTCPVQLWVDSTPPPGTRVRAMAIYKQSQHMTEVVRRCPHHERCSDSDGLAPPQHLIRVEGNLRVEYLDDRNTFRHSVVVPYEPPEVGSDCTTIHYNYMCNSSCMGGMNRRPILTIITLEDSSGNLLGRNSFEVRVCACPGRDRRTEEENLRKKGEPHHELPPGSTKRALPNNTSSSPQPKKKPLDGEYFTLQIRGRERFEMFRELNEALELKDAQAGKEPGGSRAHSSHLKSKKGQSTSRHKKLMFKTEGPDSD

Tested on in the first assay: not listed separately
Put plainly: TOX21_p53_BLA_p3_viability: Viability Assessment in the Tox21 HCT-116 p53 Agonism Beta-lactamase Assay, Phase 3 (AID 2283593).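 Also: cells exposed to compound for 16 h before reading.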 The essentials:
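HCT116 cells, 4000/well, dosed 5 h after plating by pin transfer (217-fold dilution from DMSO stock) and incubated 16 h at 37C, 5% CO2. Viability read as ATP luminescence with CellTiter-Glo after 30 min at room temperature.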
As for `c1ccc2cnccc2c1`, the molecule was called inactive. For `CC(C)CCCCCOC(=O)CS`, the call was inactive. Still for that read-out and setting: to `CC1(C)CCC[C@]2(C)[C@H]3CC(=O)O[C@]3(C)CC[C@@H]12` belongs “inactive”; to `CCCCC(CC)COC(=O)/C=C/c1ccc(OC)cc1` (stereo unspecified), “inactive”.

Another assay has as its target Cellular tumor antigen p53 (Homo sapiens) (UniProt P04637). Put plainly: TOX21_p53_BLA_p3_ratio: Tox21 HCT-116 p53 Agonism Beta-lactamase Assay, Ratio, Phase 3 (AID 2283596). An outline of the steps:
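Cells were seeded at 4000/well, rested 5 h at 37C, then dosed with DMSO compound solutions (217-fold dilution) for 16 h. CCF4-AM substrate was loaded for 2 h at room temperature, and the 460/530 nm emission ratio was fitted for gain of signal versus DMSO.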
Regarding `CC(C)(CO)COC(=O)C(C)(C)CO`, the result was inactive. In the case of `C[Si](C)(C)N[Si](C)(C)C`, the outcome was inactive. Take `C=CC(C)(CCC=C(C)C)OC(=O)C=Cc1ccccc1` (stereo unspecified): the outcome was inactive. For the molecule `CN(C)c1ccc2nc3ccc(=[N+](C)C)cc-3sc2c1`, the AC50 is 34.3 µM (active) and the outcome was inactive. For `CC1(C)[C@@H]2CC[C@@]1(C)C(=O)C2`, the result was inactive. The same measure, in the same setting: under `CC1C(C)(C)C2=C(C(=O)CCC2)C1(C)C` (stereo unspecified) stands “inactive”.

`CCCCCCCCCCCCCCCCCCOS(=O)(=O)O`: the AC50 was 86.5 µM (active). Consider `C=C1C[C@H]2[C@@H]3C=C(C)C4=CC(=O)CC[C@]4(C)[C@H]3CC[C@]2(C)[C@@]1(OC(C)=O)C(C)=O`, for which the result was inactive. The same measure, in the same setting: to `CCOC(=O)c1ccc(C)cc1` belongs “inactive”; to `CC(=O)CC(=O)Nc1ccccc1C`, “inactive”; to `CC(=O)OC1CCCCC1C(C)(C)C` (stereo unspecified), “inactive”. For the molecule `C=C(C)C(=O)OCC(O)COc1ccc(C(C)(C)c2ccc(OCC(O)COC(=O)C(=C)C)cc2)cc1` (stereo unspecified), the concentration at half-maximal activity (AC50) is 86.7 µM (active). With `C=CCCCCCCCCO`, the result was inactive. The same measure, in the same setting: to `CCCCCCOc1ccc(N)cc1` belongs “inactive”; to `CCCCOC(=O)C(C)CC` (stereo unspecified), “inactive”; to `O=C1CCCCCCCCCCC1`, “inactive”. Same read-out and setting: to `Cc1noc(NS(=O)(=O)c2ccc(N)cc2)c1C` belongs “inactive”.

In the case of `CCCCCCC=O`, the outcome was inactive. For the molecule `CCOC(=O)/C=C\C(=O)OCC`, the outcome was inactive. Consider `C=CCNCC=C`, for which the concentration at half-maximal activity (AC50) was 84.2 µM (active) and the outcome was inactive.

The term AC50 denotes the midpoint of the concentration-response curve, whichever way the signal moves.
